Most compounds without a hit are left out; they make up all but 0.62% or so of the library.
gsp antagonist: antagonizes gsp, the McCune-Albright syndrome mutation. gsp-mutant cells, cAMP HTRF, 30 min. Potency, µM (series often up to 76.9 µM), for the others: at the highest dose activity change, negative = inhibition, most hits filed as inhibitors. hit rate 0.4% among 340,000; calls by dose curve; cell line not stated here;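 further: intracellular cAMP measured with PDE inhibitor Ro 20-1724 present during compound exposure; on the % scale 0 is the no-effect control and ±100 the full control effect; nearly all actives have a fitted effect of over 65% in size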
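HTRF cAMP read-out (cAMP-d2 plus anti-cAMP antibody-K in lysis buffer, 30 min RT). Before lysis, cells are exposed to compounds with […] for 30 min at 37C in DPBS containing Ca/Mg, BSA and Tween 20.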
gsp agonist: agonists of gsp mutant (McCune-Albright syndrome); Potency, µM (highest dose often 76.9 µM), inactives show at the highest dose activation (cAMP increase), usual class: activators; hit rate 0.13% among 340,000; AID 624287; gsp mutant cells, cAMP HTRF, 30 min; active means well fitted activation curve with a large enough effect; inconclusive means small, poorly fitted or top-dose-only effect, or another doubt; inactive means no such curve, though single readings can be large or run the other way; cell line not stated here;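 further: phosphodiesterase inhibitor Ro 20-1724 added with compounds to block cAMP breakdown; nearly all actives have a fitted effect of over 60% in size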
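Cells stably selected in G418 were plated at 2000/well, grown 16-24 hr, then given compounds in DMSO with the PDE inhibitor […] (300 uM solution added) for 30 min at 37C; cAMP was read by HTRF.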
MBNL1 CUG block: MBNL1-poly(CUG) RNA binding inhibition; Q9NR56; TR-FRET MBNL1-His/biotin-(CUG)12 binding, 665/545 ratio; Potency, µM (doses to about 57.5 µM), without a hit: at the top dose activity change, negative = inhibition, most hits filed as inhibitors; hit rate 0.036% among 280,000; active means well fitted inhibition curve with a large enough effect in the signal ratio, with a control signal flat, not every such curve was filed as active; inconclusive means small, poorly fitted or top-dose-only effect, or effect the other way, or a change in a side signal; inactive means no such curve, though single readings can be large or run the other way; the % refers to the signal ratio; further: on the % scale 0 is the no-effect control and ±100 the full control effect
Target sequence (Q9NR56 whole entry, looked up): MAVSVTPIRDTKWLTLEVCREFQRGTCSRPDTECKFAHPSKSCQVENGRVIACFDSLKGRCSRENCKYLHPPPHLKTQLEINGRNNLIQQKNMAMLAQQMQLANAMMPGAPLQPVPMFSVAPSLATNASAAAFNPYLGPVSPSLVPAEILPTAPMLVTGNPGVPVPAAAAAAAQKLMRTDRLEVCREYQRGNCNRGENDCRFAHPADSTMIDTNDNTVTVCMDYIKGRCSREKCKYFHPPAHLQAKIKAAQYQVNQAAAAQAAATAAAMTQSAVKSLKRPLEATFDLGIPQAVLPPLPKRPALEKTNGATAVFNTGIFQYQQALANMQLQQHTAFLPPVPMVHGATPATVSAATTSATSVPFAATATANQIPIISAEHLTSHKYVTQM
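His-tagged MBNL1 binding to biotinylated (CUG)12 RNA was measured by TR-FRET using terbium anti-His antibody (0.055 ng/ul final) and streptavidin-XL665 (5 nM final). Compounds were titrated 92 nM to 58 uM; 60 min at room temperature.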
ASM inhibitor: inhibitors of human secretory acid sphingomyelinase; placental ASM, HMU-PC fluorogenic substrate, 60 min; Potency, µM (series often up to 57.5 µM), for the others: at the top dose activity change, negative = inhibition, actives largely listed as inhibitors; hit rate 0.006% among 340,000; AID 504937; active means well fitted inhibition curve with a large enough effect; inconclusive means small, poorly fitted or top-dose-only effect; inactive means no such curve, though single readings can be large or run the other way
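HMU-PC0 cleavage (9 uM final) by human placental ASM, 60 min at 37 °C following 10 min compound exposure at RT; stopped at pH 10, fluorescence Ex 386/Em 447 nm.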
Chronic BCR inh: blocks chronic active B-cell receptor signaling. ABC-DLBCL IkBa-CBG/CBR reporter, luminescence ratio, 4 h. Potency, µM (titrated, usually from 46.1 µM), for inactives: at the top dose activity change, negative = inhibition, most hits filed as inhibitors. hit rate 0.05% among 340,000. AID 493014; active means well fitted inhibition curve with a large enough effect in the signal ratio, with a control signal flat, not every such curve was filed as active; inconclusive means small, poorly fitted or top-dose-only effect, or effect the other way, or a change in a side signal; the % refers to the signal ratio;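 further: plate controls were basal doxycycline-induced cells for no effect and cells given 10 µM MG132 for full effect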
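Concentration-response series (up to 46 uM) were applied to TMD8 dual-reporter cells for 4 h at 37C with doxycycline. Green/red ratio, after filter-overlap correction, defined %Activity; red signal alone was normalised to basal cells and zero luminescence.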
An asterisk follows results filed as active; i = inactive; u = inconclusive; x = no result shown; [ ] = another dose, or the depositor's remark. Potency means the concentration at half of the fitted maximal effect.

SMILES	gsp antagonist	gsp agonist	MBNL1 CUG block	ASM inhibitor	Chronic BCR inh
O=c1c2ccccc2c2ccccc2c(=O)n1Nc1ccccc1	x	5%	x	x	x
CCOc1ccc(S(=O)(=O)N2CCN(C(=O)CN3C(=O)NC(C)(C)C3=O)CC2)cc1	11%	-26%	x	1%	10%
O=C(Oc1c(CN2CCOCC2)cc(Cl)c2cccnc12)c1cccs1	-24%	-10%[15.4 µM]	u	-5%	u
COc1ccc2cc(/C=C3\SC(=S)NC3=O)c(N3CCOCC3)nc2c1	35µM*	24%	u	-12%	u
CCOC(=O)C1=C(N)Oc2ccc3ccccc3c2C1c1cccnc1 (stereo not given)	32µM*	14%	-2%	-4%	u
O=C(CSc1nnc(-c2ccncc2)n1Cc1ccco1)Nc1nc(-c2ccccc2)cs1	35µM*	-7%	0%	2%	u
Cc1ccc2[nH]c3c(=S)nc[nH]c3c2c1	31%	11µM*	u	12%	u
COc1cccc(NC(=O)Nc2nc(SC)ns2)c1	-24%	-39%	-13%	-2%	u
CCOC(=O)C1CCN(C(=O)CN2C(=O)CSc3ccc(S(=O)(=O)N4CCOCC4)cc32)CC1	5%	3.5µM*	-3%	2%	0%
COc1ccc(CN2CSC(=S)N(Cc3ccc(OC)cc3)C2)cc1	-7%	22%	-9%	-3%	16µM*
COc1ccc(NC(=O)c2ccccc2Oc2ccccc2)c(OC)c1	-6%	-2%	-10%	-4%	28%
CN(CC(=O)O)Cc1oc(CO)cc(=O)c1O	8%	-8%	x	-1%	x
CC1CCN(N=Nc2nc3c([nH]2)c(=O)n(C)c(=O)n3C)CC1	5%	13µM*	x	-7%	x
CCc1c(-c2ccccc2)nc2sc3c(c2c1N)CCCC3	35µM*	6%[15.4 µM]	16%	-2%	u
CN(C)CCC(=O)c1cccc(Br)c1	15%	21%	5%	21%	u
CC1=NN(c2ccc(C)cc2)C(=O)/C1=C\C=C\c1ccccc1	11%	-3%[15.4 µM]	-15%[11.5 µM]	-23%	-8%
CCc1ccccc1NC(=O)Cn1c(=O)n(-c2ccc(CC(=O)NCC3CCCO3)cc2)c(=O)c2ccccc21 (stereo not given)	-5%	-12%	x	-1%	-1%
COc1ccc2c(c1)C(=NNc1ccc(C(=O)O)cc1)c1cc(OC)ccc1-2	-19%	13µM*	20%	-12%	u
CCOC(=O)CCCCC(=O)c1[nH]c(=O)[nH]c1CSc1nc(-c2ccccc2)c(C#N)c(=O)[nH]1	-6%	20%	7.1µM*	1%	-6%
COc1cc(/C=C2/SC(=O)NC2=O)ccc1OCc1ccccc1	32µM*	-41%	18%	3%	8%
CC(=O)OCCCN1c2ccccc2Nc2nnc(-c3ccccc3)cc21	40µM*	-11%	-8%	-2%	u
O=C(CCN1C(=O)/C(=C/c2cccs2)SC1=S)Nc1cccc(O)c1	40µM*	-39%	u	-7%	-23%
Cc1[nH]c2ccccc2c1C(=O)COC(=O)Cn1cnc2ccccc21	2%	6%[15.4 µM]	-12%	-12%	0%
c1ccc(-c2nc3cnccn3c2Nc2ccc3c(c2)OCCO3)cc1	u	-1%	31%	u	-6%
O=C(c1ccc([N+](=O)[O-])s1)N1CCN(c2ccc(C(F)(F)F)cn2)CC1	-2%	-11%[15.4 µM]	u	-8%	3%
Cc1cc(N2CCOCC2)nc2ccc(NC(=O)CCC(=O)N3CCN(c4cccc(C(F)(F)F)c4)CC3)cc12	40µM*	3%	-1%	i	u
Cc1ccc(/C=N/NC(=O)c2nnn(-c3nonc3N)c2-c2ccc3c(c2)OCO3)s1	40µM*	37%	u	-4%	11%
